# This is a sample that favours compounds with a hit; in the whole collection about 6.9% have one here.
# S-ASM inh: Inhibitors of Secretory Acid Sphingomyelinase (S-ASM): qHTS. placental ASM, HMU-PC fluorogenic substrate, 60 min. Potency, µM (top dose mostly 57.5 µM), actives largely listed as inhibitors. hit rate 0.006% among 340,000. AID 504937, 2011. Sphingomyelin phosphodiesterase (Homo sapiens), P17405
# Target sequence (P17405 47-631 limits assumed): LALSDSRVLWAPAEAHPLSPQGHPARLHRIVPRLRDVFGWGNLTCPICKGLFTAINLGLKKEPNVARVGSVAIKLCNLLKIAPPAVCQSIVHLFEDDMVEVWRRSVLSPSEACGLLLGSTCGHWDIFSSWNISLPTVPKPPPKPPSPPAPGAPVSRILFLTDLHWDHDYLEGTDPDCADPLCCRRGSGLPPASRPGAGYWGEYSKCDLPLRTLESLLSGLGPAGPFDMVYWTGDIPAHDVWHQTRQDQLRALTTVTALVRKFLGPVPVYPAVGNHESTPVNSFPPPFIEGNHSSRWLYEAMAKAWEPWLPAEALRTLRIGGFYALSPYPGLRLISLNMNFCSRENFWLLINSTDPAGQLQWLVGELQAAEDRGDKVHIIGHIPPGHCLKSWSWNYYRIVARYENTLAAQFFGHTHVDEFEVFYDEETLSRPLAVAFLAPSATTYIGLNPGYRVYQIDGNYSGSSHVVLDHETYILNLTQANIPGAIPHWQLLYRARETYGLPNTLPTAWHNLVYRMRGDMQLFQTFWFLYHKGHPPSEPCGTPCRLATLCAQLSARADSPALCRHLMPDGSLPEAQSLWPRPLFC
#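 qHTS format. ASM enzyme prepared from human placenta hydrolyses the fluorogenic substrate HMU-PC0 (9 uM final) over 60 min at 37 °C after a 10 min compound preincubation.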
# SW480 rerep: A quantitative high throughput screen for small molecules that induce DNA re-replication in SW480 colon adenocarcinoma cells; SW480 DNA re-replication, Hoechst DNA content imaging, 48 h; Potency, µM (series often up to 46.1 µM), most hits filed as activators; hit rate 1.8% among 340,000; AID 624297, 2012; further: nearly all actives have a fitted effect of over 55% in size
#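 DNA re-replication was detected as more nuclei of elevated Hoechst intensity after 48 hr exposure to compound (23 nL pinned per well of 250 cells).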
# MCF10A rerep: A quantitative high throughput screen for small molecules that induce DNA re-replication in MCF 10a normal breast cells; hit rate 2.9% among 350,000; MCF 10A DNA re-replication, Hoechst nuclear intensity, 48 h; AID 624296, 2012; Potency, µM (top dose mostly 46.1 µM), actives largely listed as activators; further: nearly all actives have a fitted effect of over 50% in size
# KB-3-1 cytotox: qHTS assay for MDR1-selective chemotherapeutics: Primary screen using the parental adenocarcinoma cell KB-3-1. hit rate 1.4% among 400,000. KB-3-1 viability, CellTiter-Glo ATP luminescence, 72 h. Potency, µM (series often up to 46.1 µM), actives largely listed as cytotoxic; further: nearly all actives have a fitted effect of over 60% in size
#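 Parental KB-3-1 viability, qHTS format: 72 h compound exposure, 37 °C; CellTiter-Glo; media-only wells and DMSO plates as controls; concentration-effect fits on corrected data.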
# Giardia killer: Small Molecules that selectively kill Giardia lamblia: qHTS | Giardia lamblia trophozoite viability | activity change, % at 7.66 µM, hits read low | hit rate 0.15% among 340,000; in the data active means activity change below about -80%; inconclusive means between about -30% and that limit;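 further: parasites exposed to compound for two days anaerobically before the ATP read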
#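 Luminescent ATP signal served as the viability read-out, measured 15-30 min after adding ATP detection reagent to trophozoites that had been incubated with compounds for 48 hrs at 37 deg C anaerobically at 100 cells/well.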
# KB-V1 MDR tox: qHTS assay for MDR1-selective chemotherapeutics: Primary screen using the drug-selected MDR subline cells KB-V1. AID 1347076, 2019. hit rate 3.4% among 400,000. KB-V1 MDR cells viability, CellTiter-Glo, 72 h. Potency, µM (top dose mostly 46.1 µM), hits mostly cytotoxic; further: nearly all actives have a fitted effect of over 60% in size
#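 Cytotoxicity toward P-gp-expressing KB-V1 cells was determined as loss of CellTiter-Glo luminescence after 72 h at 37 degrees C. Compounds were tested in quantitative HTS format across a concentration range, with curves fitted to normalized data.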
# Numbers stand for hits; . = inactive; ? = inconclusive; / = no result shown; ! = not active in a repeat; [ ] = remark or other dose. Unless noted, the call rests on the fitted dose curve; in most records, active means well fitted curve in the direction sought with a large enough effect; inconclusive means small, poorly fitted or top-dose-only effect, or another doubt; inactive means no such curve, though single readings can be large; an effect the other way counts as inactive or inconclusive.
SMILES,S-ASM inh,SW480 rerep,MCF10A rerep,KB-3-1 cytotox,Giardia killer,KB-V1 MDR tox
FC(F)Oc1ccc(C2=Nn3c(nnc3-c3ccccc3Cl)SC2)cc1OCC1CC1,.,.,.,.,.,.
COC(=O)c1ccc(NC(=O)COc2ccc3c(c2)OCO3)cc1,.,0.41µM,.,.,.,.
CCOc1ccc(C(=O)/C=C/c2cn(CN3CCN(C)CC3)c3ccccc23)cc1,.,?,10µM,.,.,.
Cc1cccc(NC(=O)CSc2nc3c(oc4ccccc43)c(=O)n2C(C)C)c1,/,/,/,.,/,.
Cc1ccc(CS(=O)Cc2ccc(C(=O)NCc3ccc4c(c3)OCO4)o2)cc1 (configuration not stated),.,?,.,.,.,.
Cc1oc2ncn(C)c(=O)c2c1C(=O)N1CCN(c2ccccc2)CC1,/,/,/,.,/,?
O=C(NNS(=O)(=O)c1ccc(CCCl)cc1)C(O)(c1ccccc1)c1ccccc1,.,.,.,.,.,16.4µM
CCN(CC)C(=O)Oc1cc(=O)n2c3c(cccc13)CCC2,.,.,.,.,.,16µM
Brc1cccc(-c2nnc(CN3CCN(c4ccccn4)CC3)o2)c1,/,/,/,.,/,.
CSc1ncnc2c1ncn2CCCNCCCN1CCCC1=O,/,/,/,.,/,.
CCCN1CCN(CCNC(=O)Nc2ccccc2OCC)CC1,/,/,/,.,/,.
COc1ccc(C2=Nn3c(nnc3-c3ccco3)SC2)cc1OC,.,.,.[0.0737 µM],.,.,?
CC(=O)N(O)c1ccc(/C=C2\C=Cc3ccccc32)cc1,/,/,/,.,/,?
Cc1nc2c(-c3ccc(F)cc3)c(C)nn2c(C)c1CCC(=O)N1CCN(c2ccccc2)CC1,.,.,.,.,.,.
O=S(=O)(NCc1ccccc1)c1ccccc1NCCc1ccccc1,?,.,.,.,.,.
Cc1oc(-c2ccccc2F)nc1CN1CCC(C(=O)NC2CCCCCCC2)CC1,.,.,.,.,.,12µM
O=C(CSc1ccc(-c2ccco2)nn1)Nc1ccc(F)cc1,.,.,.,.,.,10µM
C[n+]1cccc(C2C(C#N)=C(N)Oc3c2ccc2ccccc32)c1 (configuration not stated),.,18µM,?,?,.,?
CN[C@H]1CC[C@@H](c2ccc(Cl)c(Cl)c2)c2ccccc21,.,?,?,?,.,20.6µM!
COc1ccc(NC(=S)Nc2ccc(OCc3ccccc3)cc2)c(OC)c1,.,.,.,?,.,16.4µM
Cc1nc(NCCN2CCOCC2)c2nnn(Cc3ccccc3Cl)c2n1,.,.,.,.,.,6.5µM
O=[N+]([O-])c1ccc2nc(NS(=O)(=O)c3ccc(F)cc3)sc2c1,.,?,7.31µM,?,.,?
CC1CCCN(c2ccc3nc4ccccc4c(=O)n3n2)C1 (configuration not stated),.,.,.,?,?,7.3µM
NC(=S)N/N=C\c1c(OCc2ccccc2Cl)ccc2ccccc12,.,.,.,.,.,.
CC(C)c1ccc(Nc2sc(C(=O)c3ccccc3)c(N)c2S(=O)(=O)c2ccccc2)cc1,/,/,/,.,/,.
SMILES,S-ASM inh,SW480 rerep,MCF10A rerep,KB-3-1 cytotox,Giardia killer,KB-V1 MDR tox
COc1ccc(S(=O)(=O)N2CCSC2c2ccccc2)cc1 (configuration not stated),.,.,?,?,.,23µM
Cc1nc2ncccn2c1-c1csc(NCc2ccco2)n1,.,.,.,?,.,16µM
COc1ccc(CN(Cc2ccccc2)C(=O)COC(C)=O)cc1COc1ccc(NC(C)=O)cc1,/,/,/,/,.,/
C/C(=N\NC(=O)c1ccccc1[N+](=O)[O-])c1c(O)cc(C)oc1=O,.,.,.,.,.,.
CCOC(=O)C1CCN(C(=O)CCc2c(C)nc3cc(-c4ccccc4)nn3c2C)CC1,.,.,?,.,.,.
Cc1nc2ccccc2c2c1CC(C(C)(Cl)Br)O2 (configuration not stated),.,.,.,?,.,4.6µM
O=C(O)Cn1c(C(=O)Nc2nc(-c3ccccc3Cl)cs2)cc2ccccc21,/,.,?,/,/,/
COc1ccc(C2=Nn3c(nnc3-c3ccccc3F)SC2)cc1OCC1CC1,.,18µM,?,13µM,.,?
COc1cccc(N2CCN(Cc3nnc(-c4ccc5c(c4)OCO5)o3)CC2)c1,/,/,/,.,/,.
COc1cc(-c2noc(C)c2/C=C/c2cccc([N+](=O)[O-])c2)cc(OC)c1OC,.,?,?,2.91µM,.,5.8µM
CCOc1ccccc1NC(=O)C(C)n1nnc2sc3c(c2c1=O)CCCC3 (configuration not stated),/,/,/,.,/,.
CCOc1ccc2[nH]c3c(NCCN(CC)CC)ncnc3c2c1,.,?,.,.,.,.
CCCCOC(=O)CSC1=C(C#N)C(c2cccnc2)C(C(=O)OCC)=C(c2ccccc2)N1 (configuration not stated),.,23.1µM,18.4µM,.,.,.
COc1ccc(-c2cc(C(=O)Nc3ccc(C(N)=O)cc3)c3ccccc3n2)cc1OC,.,18µM,?,?,.,.
O=C(Cc1cccs1)NCCSc1c(-c2ccc(Cl)cc2)[nH]c2ccccc12,.,?,21µM,?,.,.
COc1ccc(/C=C2\Oc3ccccc3C2=O)cc1,.,.,.,?,.,?
Cc1onc(-c2ccccc2)c1C(=O)NC(=S)NNC(=O)c1ccccc1O,.,.,.,?,.,?
O=C(CSc1ccnc(=O)[nH]1)NCc1ccc(F)cc1,/,/,/,.,/,?
CCC(=O)Nc1ccc(C(=O)NNC(=O)COc2cccc(C)c2)cc1,.,.,.,.,.,.
Cc1cccc2sc(NC(=O)C3c4ccccc4Oc4ccccc43)nc12,.,?,6.51µM,.,.,?
CCC(Oc1ccccc1F)C(=O)N1CCC(c2nc3ccccc3s2)CC1 (configuration not stated),/,/,/,.,/,.
O=C(Cc1ccc(F)cc1)N/N=C/c1ccc(-c2ccc(Cl)c(C(=O)O)c2)o1,.,.,?,.,.,.

# Source: PubChem (National Center for Advancing Translational Sciences (NCATS))
